Measurements: PubChem BioAssay AID1851 (National Center for Advancing Translational Sciences (NCATS), 2009)
Out of some 16,000 compounds screened, about 5,700 (36%) were called active. Not shown: some 24% with an inconclusive outcome. Some of the results follow. Unmarked numbers belong to inactive results. Calls come from the whole dose curve; as a rule, active = well fitted curve in the direction sought with a large enough effect; inconclusive = small, poorly fitted or top-dose-only effect, or effect the other way; inactive = no such curve, though single readings can be large or run the other way.

These compounds were tested against Cytochrome P450 1A2 (Homo sapiens) (UniProt P05177) (assay: Cytochrome panel assay with activity outcomes). Conditions: recombinant CYP, pro-luciferin dealkylation, luminescence, p450-cyp1a2; series mostly up to 57.1 µM.
% is set by controls: 0 for no effect and ±100 for the full control effect.

Cytochrome P450 1A2 (Homo sapiens), sequence (P05177 whole entry, looked up): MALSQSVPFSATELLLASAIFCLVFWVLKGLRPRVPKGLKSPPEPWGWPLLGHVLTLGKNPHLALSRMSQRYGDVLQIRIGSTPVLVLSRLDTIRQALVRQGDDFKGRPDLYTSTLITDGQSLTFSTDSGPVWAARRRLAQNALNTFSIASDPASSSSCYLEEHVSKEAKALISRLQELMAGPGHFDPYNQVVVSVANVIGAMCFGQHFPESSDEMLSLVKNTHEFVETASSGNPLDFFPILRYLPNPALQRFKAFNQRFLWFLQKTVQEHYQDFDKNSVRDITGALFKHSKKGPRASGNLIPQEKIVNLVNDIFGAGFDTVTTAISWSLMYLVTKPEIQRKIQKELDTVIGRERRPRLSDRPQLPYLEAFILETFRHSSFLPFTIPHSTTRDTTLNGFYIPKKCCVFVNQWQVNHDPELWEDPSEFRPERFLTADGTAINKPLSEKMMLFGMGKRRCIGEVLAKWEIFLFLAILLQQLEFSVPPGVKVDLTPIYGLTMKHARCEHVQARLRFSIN

SMILES	AC50	activity, negative = inhibition
C=C1C=C(Br)C2(OCCCO2)[C@H]2OC12 (stereo not given in full)	–	-2.64% [at 11.4 µM]
O=[N+]([O-])c1ccc(Nc2nc3ccccc3s2)cc1	–	-20% [at 11.4 µM]
CN1CCN(c2ccc([N+](=O)[O-])cc2S(=O)(=O)N2CCOCC2)CC1	inactive	–
C[C@@]1(CCOCc2ccccc2)NC(=O)NC1=O	–	-13.5% [at 11.4 µM]
CCOC(=O)Cc1cc(=O)n2[nH]c(C)c(-c3ccccc3)c2n1	12.6 µM (active)	–
c1ccc2c(N3CCNCC3)nc(-c3ccc4c(c3)OCO4)nc2c1	12.6 µM (active)	–
COCCN=C1Sc2nc3c(C)cccc3cc2CN1Cc1ccco1	0.631 µM (active)	–
COC(=O)C/C=C\[C@H](C)[C@H](CO)NS(=O)(=O)c1ccc(C)cc1	–	-2.78% [at 11.4 µM]
O=C(c1csnn1)N1CCC2(CC1)CN(Cc1cc(C(F)(F)F)cc(C(F)(F)F)c1)C2	inactive	–
CC(=O)OCC(=O)[C@@]1(O)CC[C@@H]2[C@H]3CCC4=CC(=O)C=C[C@]4(C)[C@]3(F)[C@@H](O)C[C@@]21C	inactive	–
Cc1noc(NS(=O)(=O)c2ccc(N/C=C\C(=O)c3ccc4c(c3)OCO4)cc2)c1C	inactive	–
O=S(=O)(O)[C@@H](CO)c1ccccc1 (tested in a mixture with another compound)	–	-1.9% [at 2.29 µM]
CCn1c(=N)c(S(=O)(=O)c2ccc(F)cc2)cc2c(=O)n3ccccc3nc21	1.58 µM (active)	–
CC[C@H](CO)NCCN[C@@H](CC)CO	inactive	–
O=c1onc(-c2cccs2)n1Cc1ccccc1	2.24 µM (active)	–
COc1ccc(OCc2nnc(SCC(=O)N3c4ccccc4Sc4ccc(Cl)cc43)o2)cc1	inactive	–
c1ccc(-c2ccc(N3CCCC4(CCNCC4)C3)cc2)cc1	10 µM (active)	–
COc1ccc(C(C(=O)NC2CCCC2)N(C(=O)c2snc(-c3ccc(F)cc3)c2N)c2ccccc2)cc1 (stereo not given)	inactive	–
C/C(CCN1CCCc2nc(C)c(C)cc21)=N\O[C@@H](C)CN1CCCCc2nc(C)c(C)cc21	–	2.64% [at 11.4 µM]
COC(=O)c1ccccc1NC(=O)c1ccc(COc2ccc(C)c(C)c2)o1	2.82 µM (active)	–
COc1ccc([N+](=O)[O-])cc1NC(=O)CC(C)c1ccccc1 (stereo not given)	5.01 µM (active)	–
Nc1ncnc2c1ncn2CCCCC(=O)O	–	-3.15% [at 11.4 µM]
CC(=O)c1ccc(NC(=O)C2(c3ccccc3)CCOCC2)cc1	inactive	–
O=C(COC(=O)c1cccc(S(=O)(=O)N2CCN(c3ccccc3)CC2)c1)NCc1ccco1	inactive	–

SMILES	AC50	activity, negative = inhibition
Cc1ccccc1/C=C1\OC(=O)c2ccccc21	1.26 µM (active)	–
C#C[C@@]1(O)CC[C@@H]2[C@@H]3CCC4=CC(=O)CC[C@@H]4[C@H]3CC[C@]21CC	inactive	–
O=C1C(=O)N(c2cccc(Cl)c2)C(c2ccccc2[N+](=O)[O-])/C1=C(\O)c1ccccc1 (stereo not given)	inactive	–
Cc1ccccc1/C=N\NC(=O)c1csnn1	1 µM (active)	–
CN(C)c1ccc(-c2nccc(NCc3cccs3)n2)cc1	0.398 µM (active)	–
CC(=O)OC[C@H]1O[C@@H](ON=C(C)C)[C@H](OC(C)=O)[C@@H](OC(C)=O)[C@H]1OC(C)=O	–	-5.84% [at 11.4 µM]
COc1ccccc1-c1nc(N2CCN(C)CC2)c2ccccc2n1	12.6 µM (active)	–
O=C(O)/C=C\C(=O)N1Cc2cc3ccccc3nc2C1	–	-16.3% [at 11.4 µM]
CCOC(=O)COc1c(C=O)cc(Br)cc1OC	4.47 µM (active)	–
Cc1nc(CN2CCCCC2)c(O)c(=O)[nH]1	–	-7.06% [at 11.4 µM]
Cc1cccc(N2CCN(c3ccc(NC(=O)/C=C(/C(=O)O)c4ccccc4)cc3)CC2)c1	inactive	–
COc1ncc2nc(-c3cn(C)c4ccccc34)c(=O)n(CCC#N)c2n1	5.01 µM (active)	–
O=C(c1cnn(-c2ccccc2)c1)c1ccc2ccccc2c1O	2.51 µM (active)	–
C[C@H](NC[C@H](O)CP(=O)(O)CC1CCCCC1)c1ccc(Cl)c(Cl)c1	39.8 µM (active)	–
Cn1c(C(F)(F)F)nc2c(=O)oc3ccccc3c21	0.158 µM (active)	–
COC(=O)[C@@]1(Cc2ccccc2)[C@H]2c3cc(C(=O)N4CCCC4)n(Cc4ccc(C(F)(F)F)nc4)c3C[C@H]2CN1C(=O)c1ccccc1	inactive	–
Cc1ccc(NC2c3ncccc3C(=O)N2Cc2ccc(F)cc2)cc1 (stereo not given)	11.2 µM (active)	–
COc1cccc(-c2ccc3ncnc(NCc4cccnc4)c3c2)c1	0.251 µM (active)	–
Cc1ccc(C2C(C(=O)c3ccco3)=C(O)C(=O)N2c2nnc(C)s2)cc1 (stereo not given)	inactive	–
Cc1nc2nc[nH]n2c(=O)c1NC(=O)CC12CC3CC(CC(C3)C1)C2	inactive	–
CN(C)S(=O)(=O)c1cc([N+](=O)[O-])ccc1N1CCCCCC1	14.1 µM (active)	–
COc1ccc(CO/N=C/c2c(C)[nH]c(=O)[nH]c2=O)cc1	22.4 µM (active)	–
Cc1ccc(C(=O)N2CCN(C3c4cccc5cccc(c45)C3NS(=O)(=O)c3ccccc3)CC2)cc1 (stereo not given)	inactive	–
COc1ccc(NC(=O)CCNS(=O)(=O)c2ccc3c(c2)c(=O)n(C)c(=O)n3C)cc1	inactive	–

SMILES	AC50	activity, negative = inhibition
CCn1c(SCC(=O)NC(=O)NCc2ccco2)nnc1-c1cccs1	inactive	–
Cc1ccnc(NCn2nnc3ccccc32)c1	28.2 µM (active)	–
CSc1ccc(CNc2ccc(Cl)cc2)cc1	10 µM (active)	–
c1cnc2ccc(C(c3nnnn3C3CCCC3)N3CCN4CCCC4C3)cc2c1 (stereo not given)	inactive	–
CNc1nc(-c2ccc(N(C)C)cc2)nc2ccccc12	0.2 µM (active)	–
FC(F)(F)c1ccccc1-c1cncnc1NCCc1cnc[nH]1	6.31 µM (active)	–
CSc1nc2ccccc2cc1/C=C(\C#N)c1cccc(Cl)c1	2 µM (active)	–
COc1ccc2c(c1)nc(SCC(=O)c1ccc(Br)s1)n2C	7.94 µM (active)	–
COc1ccccc1-c1ccc2ncnc(NCc3cnc(C)cn3)c2c1	6.31 µM (active)	–
O=C(c1cccc(F)c1)N1CCC2(CCN(Cc3ccccc3)CC2)CC1	inactive	–
Cc1cccc(CNc2ncncc2-c2ccccc2C)c1	2.51 µM (active)	–
CC(=O)NC1(c2ccc(F)cc2)CCN(C(=O)Nc2ccc(F)cc2F)CC1	inactive	–
COc1ccc(-n2c(=O)c(-c3cn(C)c4ccccc34)nc3cnc(N4CCNCC4)nc32)cc1	15.8 µM (active)	–
CCOC(=O)c1ccc(Nc2nc(-c3cccnc3)nc3ccccc23)cc1	6.31 µM (active)	–
O=C1C(Cl)=C(Sc2nnc3c4ccccc4c4ccccc4c3n2)C(=O)c2ccccc21	0.398 µM (active)	–
O=C(c1ccncc1)N1CCC2(CCN(Cc3ccncc3)CC2)CC1	inactive	–
O=C(Nc1cccc([N+](=O)[O-])c1)c1ccc(CSc2ccccc2)cc1	inactive	–
COc1ccc(NC(=S)Nc2ncccc2C)c(OC)c1	1.12 µM (active)	–
O=C(O)CC[C@]1(C(=O)O)CCC(=O)c2ccccc21	–	-9.13% [at 11.4 µM]
c1ccc(Nc2nc(-c3cccnc3)nc3ccccc23)cc1	0.398 µM (active)	–
CC(=O)N1CCC2(CCCN(C(=O)Nc3cccc(F)c3)C2)CC1	inactive	–
CCOC(=O)Cn1c(=O)oc2cc(S(=O)(=O)NCCc3ccc(OCC)c(OCC)c3)ccc21	12.6 µM (active)	–
Cc1sc2nc(C3CC3)nc(SCC(=O)N3CC(=O)Nc4ccccc43)c2c1C	6.31 µM (active)	–
Cc1noc(NS(=O)(=O)c2ccc(N)cc2)c1C	inactive	–

SMILES	AC50	activity, negative = inhibition
Cc1cccc(Nc2ccccc2C(=O)OCC(=O)NCc2ccco2)c1C	12.6 µM (active)	–
Cc1ccc(NC(=O)Cn2nc([N+](=O)[O-])c(Br)c2C)cc1C	12.6 µM (active)	–
CCCN1C(=O)C(NC(C)=O)c2cc(OC)ccc21 (stereo not given)	7.08 µM (active)	–
CC(=O)NN1C(=O)c2ccc(Oc3ccc([N+](=O)[O-])cc3)cc2C1=O	inactive	–
COc1ccc(NC(=O)N2CCCC3(CCN(C(=O)c4ccc(OC)cc4)CC3)C2)cc1	inactive	–
O=C(O)CCCCCn1c(SCC(=O)N2CCCC2)nc2ccsc2c1=O	inactive	–
O=C(c1ccncc1)N1CCC2(CCN(Cc3ccccc3)CC2)CC1	inactive	–
O=S(=O)(NCc1cccnc1)c1ccc(Cl)nc1	inactive	–
NCC[C@H](N)C(=O)O	–	-8.87% [at 2.29 µM]
CCNc1ncc2nc(CCc3ccccc3)c(=O)n(C3CC3)c2n1	3.16 µM (active)	–
CCCNC(=O)OC[C@@H]1O[C@H](c2ccccc2)C=C[C@@H]1Oc1ccc(OC)cc1	–	-7.29% [at 11.4 µM]
Cc1nc(SCC(=O)Nc2ccc3c(c2)OCCO3)c2oc3ccccc3c2n1	1 µM (active)	–
O=c1n(-c2ccccc2)c(=O)n2n1CC[C@H]1/C(=N\OCc3ccccc3)[C@H]3O[C@@H]3[C@@H](O)[C@@H]12	–	-12.4% [at 11.4 µM]
O=C(OC(C(=O)NC1CCCC1)c1ccncc1)C1=Cc2ccccc2OC1 (stereo not given)	11.2 µM (active)	–
Nc1ccc(S(=O)(=O)NCCS(=O)(=O)O)cc1	–	-3.14% [at 2.29 µM]
Cn1c(=O)c2c(ncn2C[C@@H](O)CO)n(C)c1=O	–	-0.11% [at 25.6 µM]
CCC(=O)N1CCc2cc(S(=O)(=O)NC(C(=O)NCc3ccc(F)cc3)C(C)C)ccc21 (stereo not given)	inactive	–
O=C(CSCc1ccc(Cl)cc1)Nc1nccs1	0.178 µM (active)	–
Cc1nnc(NC(=O)c2oc3c(ccc4ccccc43)c2C)s1	0.2 µM (active)	–
Cc1c(C(=O)O)nc(/C=C\C(=O)O)[nH]c1=O	–	-6.61% [at 11.4 µM]
Cc1c2cnccc2c(C)c2c1c1ccccc1n2CCOC(=O)c1ccccc1	0.0794 µM (active)	–
CCSc1ccc2c(c1)N(CCCN1CCN(C)CC1)c1ccccc1S2	0.316 µM (active)	–
COc1cccc(NC(=O)CSc2nnc(CN3CCOCC3)n2C)c1	inactive	–
